Hits are enriched below; roughly 11% of the tested compounds scored in any of these assays.
AMA1 RON2 block: AMA1-RON2 (P. falciparum) interaction inhibition. AlphaScreen AMA1-biotinylated RON2 peptide binding. Potency, µM (titrated, usually from 58.2 µM), inactives show at the top dose activity change, negative = inhibition, most hits filed as inhibitors. actives 0.2% (n = 360,000);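 note: 0% = vehicle wells and -100% = peptide control; nearly all actives have a fitted effect of over 45% in size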
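AMA1 (3D7) with his tag at 25 nM final met compounds first, then biotinylated RON2 peptide at 25 nM; detection used donor plus acceptor beads, 10 µg/mL apiece, read by AlphaScreen after 30 min at room temperature.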
Pf growth 48h: inhibits P. falciparum growth in the first generation, 48 h; P. falciparum luciferase growth in erythrocytes, 48 h; AID 504832; actives 5.9% (n = 310,000); Potency, µM (series often up to 28.7 µM), for inactives: at the top dose activity change, negative = inhibition, usual class: inhibitors
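First compound was added to culture medium, then infected red cells at 0.1% parasitemia and 2% hematocrit (final). After incubation at 37 C under 5% CO2, luciferase detection reagent was dispensed and light output recorded.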
Pf growth 96h: P. falciparum growth inhibition at 96 hours; AID 504834; P. falciparum luciferase reporter growth, 96 h; Potency, µM (titrated, usually from 28.7 µM), for the others: at the highest dose activity change, negative = inhibition, hits mostly inhibitors; actives 6.9% (n = 320,000)
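Delayed-death screen, second-generation endpoint: infected erythrocytes, 2% hematocrit, 0.05% parasitemia final; 96 hours at 37 C, 5% CO2; luciferase detection reagent; luminescence decrease equals reduced growth.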
HCV inhibitor: HCV inhibition | Huh7.5.1 HCVcc-Cre infection, luciferase reporter, 44 h | Potency, µM (highest dose often 41.8 µM), inactives show at the highest dose activity change, negative = inhibition, actives largely listed as inhibitors | actives 3.4% (n = 340,000) | AID 651820
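After 44 h co-culture of compound, cells and HCVcc-Cre (~0.5 moi), substrate is added for 15 min at room temperature and luciferase measured over 15 sec. Cells were seeded at 1,000/well and pre-cultured 4 h.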
Starred values were filed as active, the others as inactive; ? = inconclusive; · = no result shown; [ ] = dose if it differs, or a comment. Calls come from the whole dose curve; as a rule, active = well fitted curve in the direction sought with a large enough effect; inconclusive = small, poorly fitted or top-dose-only effect, or another doubt; inactive = no such curve, though single readings can be large; an effect the other way counts as inactive or inconclusive. Unless noted, % is set by controls: 0 for no effect and ±100 for the full control effect; potency is the fitted concentration of half-maximal effect.

SMILES	AMA1 RON2 block	Pf growth 48h	Pf growth 96h	HCV inhibitor
Cc1cccc(OCCC(=O)Nc2ccc(C)c(S(=O)(=O)N3CCOCC3)c2)c1	11.7%	·	·	12.6µM*
Cc1nc([N+](=O)[O-])c(SCC(N)=O)n1Cc1ccccc1	-0.7%	-5.0%	28.5%	13.8%
Nc1nc(NCCO)nc(NC2CCCCC2)c1[N+](=O)[O-]	-7.4%	·	5.22µM*	-18.6%
CCc1ccc(C(=O)CSc2nc(N)cc(=O)[nH]2)cc1	0.2%	83.1%	10.4µM*	-5.5%
COc1cc(NCCCCCCCN)c2ncccc2c1	-2.4%	2.62µM*	3.7µM*	-1.2%
CCOC(=O)c1c(C)[nH]c(C(=O)OCc2ccccc2)c1C	-5.1%	160.6%	-61.2%	·
CNS(=O)(=O)c1cnccc1N1CCN(C)CC1	0.6%[2.32 µM]	4.1%	-11.7%	15.4%
O=C(NCC(c1ccco1)N1CCOCC1)c1ccc(Cl)cc1 (stereo unspecified)	-14.1%	23.1%	45.9%	10.7%
CN(C)CCCNc1nc(N)c([N+](=O)[O-])c(NC2CCCCC2)n1	-1.8%	-19.7%	-28.5%	-27.7%
Cc1ccc(C(=O)CSc2nc(N)cc(=O)[nH]2)cc1C	7.4%	5.6%	115.5%	?
Nc1nc(Nc2ccccc2)nc(NC2CCCCC2)c1[N+](=O)[O-]	-16.5%	?	13.1µM*	10µM*
Nc1nonc1C(=O)NCCNCc1cc(Br)ccc1OCc1ccccc1F	15.7%	3.29µM*	?	10µM*
CC(C)=CCN1CCN(CC#Cc2ccccc2)CC1CCO (stereo unspecified)	-0.3%	?	42.1%	-2.3%
Cc1ccc[n+](CC(=O)c2ccc(-c3ccccc3)cc2)c1	10.9%	-28.4%	?	-15.8%
O=C1NCN(c2ccccc2)C12CCNCC2	-8.7%	2.62µM*	?	6.3%
O=C(Cn1cnc2cc([N+](=O)[O-])ccc2c1=O)NCCc1ccc(F)cc1	7.7%	2.4%	-9.6%	0.8%
Cc1c(C(=O)N2CCC(C)(C(=O)NS(=O)(=O)C3CC3)C2)oc2ccccc12 (stereo unspecified)	2.7%	·	·	·
c1ccc(-c2nc(NCc3cccnc3)c3ccccc3n2)cc1	-2.7%	?	?	10µM*
COc1ccccc1C1CC(c2ccccc2)=NN1C(=O)c1ccccc1 (stereo unspecified)	0.0%	0.37µM*	1.1%	-19.8%
[O-]c1ccccc1-[n+]1c(-c2ccccc2)cc(-c2ccccc2)cc1-c1ccccc1	-1.8%	1.31µM*	0.329µM*	6.31µM*
COc1ccccc1C(=O)NCCC(=O)NCC(c1ccco1)N1CCCC1 (stereo unspecified)	-3.8%[11.6 µM]	-26.6%	11.7µM*	5.8%
Clc1ccc(CSC(Cn2ccnc2)c2ccc(Cl)cc2Cl)cc1 (stereo unspecified)	2.2%	2.08µM*	2.94µM*	6.0%[8.37 µM]
Nc1c(C(=O)Nc2ccc(Br)cc2)sc2nc(N3CCOCC3)c3c(c12)CCCC3	-6.8%	·	·	·
Cc1ccc(S(=O)(=O)N(C)c2c(C)ccc(S(=O)(=O)N3CCN(C)CC3)c2C)cc1	7.5%	-27.5%	?	-0.1%
CCOc1ccc(C(=O)NCC(=O)NC(C)CCc2ccccc2)cc1OCC (stereo unspecified)	66.4%	?	?	?
SMILES	AMA1 RON2 block	Pf growth 48h	Pf growth 96h	HCV inhibitor
Cc1ccsc1C(=O)N1CCC1(C)C(=O)NS(=O)(=O)c1ccccc1C(F)(F)F (stereo unspecified)	9.4%	·	·	·
Cc1nc([N+](=O)[O-])c(Sc2nc3ccccc3n2C)n1Cc1ccccc1	11.6%	?	?	12.6µM*
O=C(/C=C/c1ccc(Cl)cc1Cl)Nc1ccc(CN2CCOCC2)cc1	-21.8%	?	?	3.16µM*
O=C(NC1CCN(C(=O)c2cccs2)CC1)c1ccccc1	-3.6%	66.0%	-13.2%	7.7%
OCCC1CN(Cc2ccon2)CCN1Cc1ccc(F)c(F)c1 (stereo unspecified)	-2.7%	29.5%	22.0%	0.9%
CC(C)OP(=O)(c1ccc(N(C)C)cc1)C(Nc1ccccc1)c1ccccc1 (stereo unspecified)	?	8.28µM*	?	-27.0%
CCC(c1nnnn1CCc1ccccc1)N(Cc1ccco1)Cc1cc2cc(C)cc(C)c2[nH]c1=O (stereo unspecified)	-11.2%	11.7µM*	-19.3%	10µM*
Cc1cc(F)ccc1NC(=O)c1ccc(NS(=O)(=O)c2cccs2)cc1	27.4%	·	·	·
O=C(O)c1cc(C(=O)O)c(-c2ccccc2)c(C(=O)O)c1	-2.9%	2.94µM*	?	19.5%
CSc1nc(N)nc(SCC(=O)Nc2ccc(Cl)cc2)c1C#N	-13.0%	-8.1%	-12.9%	?
COCc1cc(C)nc(N/N=C/c2ccc(-c3cc(C(=O)O)ccc3Cl)o2)c1C#N	·	7.8%	3.6%	·
CCOc1cc(C=O)ccc1OCCn1c([N+](=O)[O-])cnc1C	11.7%	-13.2%	5.5%	11.6%
COc1ccc(-c2csc(N3CCN(c4cc(C)nc5ccccc45)CC3)n2)cc1OC	-28.0%	?	?	2.82µM*
FC(F)(F)c1ccccc1N1CC1c1ccncc1 (stereo unspecified)	2.1%	·	2.0%	-7.4%
Cc1nn2c(N)c(C#N)cnc2c1-c1ccc(Cl)cc1	17.4%	·	23.3%	-18.9%
O=S(=O)(NCc1ccc(F)cc1)c1ccc(Br)cc1Br	-2.4%	2.4%	37.6%	10.9%
Cc1cc(C)c2nc(SCC(=O)N3CC(=O)Nc4ccccc43)c(C#N)cc2c1	9.9%	13.1µM*	?	7.94µM*
CC(C)c1cc(=O)n2[nH]c(N)nc2n1	45.1%	?	18.2%	23.7%
CCOc1c(C)cnc2c1c(=O)n(Cc1ccc(Cl)cc1)c(=O)n2C	0.0%	-9.6%	?	-0.1%
CCOC(=O)C1C(=O)CC(C)(O)C(C(=O)OCC)C1c1ccc(OCC)cc1 (stereo unspecified)	-0.5%	-10.9%	37.2%	2.3%
Cc1c(C(=O)OCCOc2ccccc2)[nH]c2c1C(=O)CCC2	-6.9%	·	20.7%	12.6µM*
COCCn1c(SCc2cnc(-c3ccccc3)s2)nnc1-c1ccncc1	-6.2%	?	9.28µM*	-26.0%
COc1cccc(Cl)c1NC(=O)N1CCN(c2ccnc3cc(Cl)ccc23)CC1	-10.7%	?	?	?
O=C(Nc1ccc(Cl)cc1)N1CCCN(Cc2ccccc2F)C1	-3.0%	·	?	10µM*
COc1ccc(C(=O)C2CCCN(C(=O)/C=C/c3cnc[nH]3)C2)c(C)c1 (stereo unspecified)	5.2%	5.8%	35.9%	15.5%
COc1ccc(NC(=O)CSc2nc3c(c(=O)n2-c2ccc(F)cc2)SCC3)cc1	-4.1%	-22.2%	10.4µM*	4.5%
